# ± gives the standard deviation.
# What was measured:
# Details in all cases: modulator concentration 10 µM
# [1] = system: RAW-Dual (murine macrophage reporter line); experiment: NF-kB reporter (SEAP) activity fold change vs agonist alone; higher = enhanced NF-kB activity
# Method in brief: (§1)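 RAW-Dual murine macrophage reporter cells were seeded at 50 000 per well in 384-well plates and pre-incubated 1 hour at 37 °C with compound pin-transferred to 10 μM final. After 1 hour, a PRR agonist was added and cells incubated overnight. Supernatant NF-κB (SEAP, QUANTI-Blue, 620 nm absorbance) and IRF (Lucia luciferase, QUANTI-Luc, luminescence) signals were divided by the mean agonist-only control on the same plate to give fold change. Two replicate plates were averaged, with errors by propagation.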
# [2] = system: RAW-Dual (murine macrophage reporter line); experiment: IRF reporter (Lucia luciferase) activity fold change vs agonist alone; higher = enhanced IRF activity
# Method in brief: as §1
# [3] = system: RAW-Dual (murine macrophage reporter line); experiment: viability score (confluency relative to resting cells, overnight) (fraction); higher = more viable, active = viable (0.7 or more)
# Method in brief: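 RAW-Dual macrophages in 384-well plates were treated overnight with compound at 10 μM final. IncuCyte imaging recorded confluency, and IncuCyte software built two confluency masks across every imaged well. The viability score expresses confluency relative to resting cells and was judged against a cutoff, which a compound met only if both masks exceeded 70% of resting cells.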
# [4] = agonist: CpG ODN 1826 0.5 ug/mL
SMILES,"NF-kB reporter [1, 4]",NF-kB reporter ([1]; agonist: LPS 0.1 ug/mL),NF-kB reporter ([1]; agonist: MPLA […]),IRF reporter ([2]; agonist: 3'3'-cGAMP 10 ug/mL),IRF reporter ([2]; agonist: LPS 0.1 ug/mL),IRF reporter ([2]; agonist: MPLA […]),viability score [3]
CC(O)(CNC(=O)NCc1ccc(F)cc1)c1ccc(-c2ccccc2)cc1 (configuration not stated),0.998 ± 0.053,1.14 ± 0.12,0.873 ± 0.077,1.08 ± 0.056,1.32 ± 0.1,1.62 ± 0.14,0.966 (active)
COc1cccc2c1C(=O)c1c(O)c3c(c(O)c1C2=O)C[C@@](O)(C(C)=O)C[C@@H]3O[C@H]1C[C@H](N)[C@H](O)[C@H](C)O1 [Prestw-487],0.0705 ± 0.0054,0.0667 ± 0.019,0.095 ± 0.0092,0.0214 ± 0.0026,0.024 ± 0.0063,0.0245 ± 0.0067,0.325 (inactive)
COC(=O)/C=C/C(=O)OC,1.2 ± 0.17,1.06 ± 0.17,1.01 ± 0.064,0.61 ± 0.019,1.19 ± 0.28,1.09 ± 0.12,1 (active)
C=CCN1C(=O)C(C)(C)COc2cc(NC(=O)c3ccc(Br)o3)ccc21,1.25 ± 0.11,0.93 ± 0.21,1.07 ± 0.037,0.53 ± 0.046,0.933 ± 0.096,0.982 ± 0.24,0.994 (active)
Cc1cc(C(O)CNC(=O)c2ccc(C(F)(F)F)nc2)c(C)o1 (configuration not stated),1.25 ± 0.083,1.05 ± 0.085,1.01 ± 0.029,0.965 ± 0.049,1.04 ± 0.053,1.16 ± 0.11,1 (active)
Cc1ccc(Cn2c(N)nc3ccccc32)cc1,0.363 ± 0.067,1.21 ± 0.12,1.09 ± 0.098,1.07 ± 0.07,1.09 ± 0.23,1.37 ± 0.14,0.702 (active)
Cc1ccc(C)n1-c1ccc(C(=O)OCC(=O)c2ccc([N+](=O)[O-])cc2)cc1,0.888 ± 0.071,0.845 ± 0.054,1.31 ± 0.42,0.666 ± 0.044,1.1 ± 0.064,1.01 ± 0.14,0.976 (active)
Cc1nnc(NC(=O)CSc2nc3ccccc3[nH]2)s1,1.11 ± 0.094,1.01 ± 0.073,0.954 ± 0.078,1.14 ± 0.22,1.01 ± 0.13,1.05 ± 0.2,0.995 (active)
CC(C)Oc1ccc(C(=O)N2CCC(c3ccccc3)S(=O)(=O)CC2)cc1 (configuration not stated),0.906 ± 0.061,1.07 ± 0.098,0.876 ± 0.049,0.928 ± 0.049,1.13 ± 0.069,1.09 ± 0.092,0.992 (active)
CC(C)c1cc(C(=O)N2Cc3ccc(CN4CCN(C)CC4)cc3C2)c(O)cc1O,0.0684 ± 0.0053,0.106 ± 0.0088,0.311 ± 0.052,0.509 ± 0.3,0.971 ± 0.37,0.991 ± 0.44,0.762 (active)
CC(C)Oc1ccc(C(=O)N2CCC(c3ccccc3)S(=O)(=O)CC2)cn1 (configuration not stated),1.06 ± 0.08,0.861 ± 0.13,0.998 ± 0.052,0.921 ± 0.054,1.03 ± 0.049,0.968 ± 0.13,0.989 (active)
Cn1c(=O)c2c(ncn2CC2OCCO2)n(C)c1=O,0.89 ± 0.12,0.921 ± 0.067,0.99 ± 0.057,0.919 ± 0.084,0.904 ± 0.11,0.845 ± 0.17,1 (active)
Cn1cnc2cc(NCc3ccc(Br)cc3)ccc21,0.882 ± 0.14,0.762 ± 0.076,0.984 ± 0.1,0.805 ± 0.045,1.06 ± 0.21,1.13 ± 0.25,0.984 (active)
Oc1ccc(Nc2nc(Nc3ccc(O)cc3)nc(N3CCOCC3)n2)cc1,0.559 ± 0.13,2.28 ± 0.18,4.45 ± 0.34,0.383 ± 0.016,2.4 ± 0.25,4.43 ± 1.1,0.757 (active)
C=CCNC(N)=S,1.37 ± 0.2,1 ± 0.32,0.931 ± 0.077,0.898 ± 0.027,1.06 ± 0.4,0.986 ± 0.17,1.01 (active)
CC(C)NC(=O)CCn1c(=O)c2cc(Cl)ccc2n2c(SCc3ccc(F)cc3)nnc12,0.992 ± 0.077,1.01 ± 0.093,1.1 ± 0.06,1.02 ± 0.056,1.15 ± 0.19,1.41 ± 0.39,0.964 (active)
CCc1c(C)c2ccc(OCC(C)=O)c(C)c2oc1=O,0.936 ± 0.21,0.984 ± 0.098,0.938 ± 0.098,0.942 ± 0.068,1.27 ± 0.3,1.2 ± 0.13,0.991 (active)
C[C@@H]1COC(Nc2ccc3ncnc(Nc4ccc(OCc5nccs5)c(Cl)c4)c3c2)=N1,0.381 ± 0.07,0.881 ± 0.17,0.84 ± 0.065,0.186 ± 0.023,0.833 ± 0.2,1.27 ± 0.23,0.595 (inactive)
O=C(CCCCCCNC(=O)c1cnc(N(c2ccccc2)c2ccccc2)nc1)NO,1.14 ± 0.067,0.318 ± 0.026,0.797 ± 0.15,0.954 ± 0.08,2.78 ± 0.69,3.16 ± 1,0.95 (active)
CN1CCN(C(CC(=O)Nc2cccc(C(F)(F)F)c2)C(=O)O)CC1 (configuration not stated),1.02 ± 0.051,1.09 ± 0.086,0.859 ± 0.038,0.979 ± 0.049,1.16 ± 0.1,1.17 ± 0.26,0.999 (active)
CCN(CC)CCOCCOC(=O)C1(c2ccccc2)CCCC1 [Prestw-387],0.668 ± 0.12,1.14 ± 0.12,0.993 ± 0.12,0.684 ± 0.019,1.03 ± 0.12,1.11 ± 0.19,0.993 (active)
COc1ccc(C2CC(=O)c3c(O)cc(O)cc3O2)cc1O (configuration not stated),1.43 ± 0.35,1.14 ± 0.064,1.15 ± 0.073,0.845 ± 0.028,1.14 ± 0.21,1.1 ± 0.1,1 (active)
O=C(O)c1ccccc1N(Cc1ccccc1)S(=O)(=O)c1ccccc1,1.14 ± 0.13,1 ± 0.15,1.08 ± 0.061,0.965 ± 0.1,1.06 ± 0.072,0.938 ± 0.14,0.984 (active)
CC1=C(C(=O)Nc2cccc(C)n2)C(c2ccsc2)C2=C(CC(C)(C)CC2=O)N1 (configuration not stated),1.04 ± 0.16,1.02 ± 0.057,0.996 ± 0.059,0.954 ± 0.04,1.2 ± 0.086,0.979 ± 0.12,1.01 (active)
Cc1ccc(-n2ncc3c(SCC(=O)NC(C)(C)C)ncnc32)c(C)c1,1.01 ± 0.082,1.16 ± 0.1,1.05 ± 0.047,0.644 ± 0.026,0.95 ± 0.048,1.22 ± 0.18,0.996 (active)
COc1cccc(N2CCN(C3CCN(CC4CCOCC4)CC3)CC2)c1,0.75 ± 0.078,1.03 ± 0.11,1.22 ± 0.17,0.901 ± 0.043,1.26 ± 0.23,1.42 ± 0.49,0.966 (active)

# Source: the supplement of paper PMC10646978
